# Rows were chosen to be rich in hits. Some 9% of all compounds tested hit in one or more screens of this group.
# HttQ103 aggreg = qHTS Multiplex Assay to Identify Dual Action Probes in a Cell Model of Huntington: Aggregate Formation (GFP); PC12 HttQ103-GFP aggregates, Acumen cytometry, 40 h; Potency, µM (titrated, usually from 46.1 µM), for the others: at the top dose activity change, negative = inhibition, usual class: inhibitors; AID 1688, 2009; 220,000 compounds, 1.1% hits; further: on the % scale 0 is the no-effect control and ±100 the full control effect; nearly all actives have a fitted effect of over 60% in size
#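 PC12 cells with ecdysone-inducible HTT exon1 Q103-GFP, induced by 100 nM tebufenozide, given compounds in a concentration series. GFP aggregates (1–25 um, 6 SD above background) counted in lysates by laser-scanning cytometry, 488 nm excitation.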
# HTT ATP protect = qHTS Multiplex Assay to Identify Dual Action Probes in a Cell Model of Huntington: Cytoprotection (ATP); PC12 HTT-Q103 induced, cytoprotection, ATP luminescence, 40 h; Potency, µM (titrated, usually from 56.4 µM), for inactives: cytoprotection (ATP increase), usual class: activators; 230,000 compounds, 0.14% hits; further: % of control where 0% means no effect; nearly all actives have a fitted effect of over 45% in size
#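 Rat PC12, Q103 Htt exon1-GFP fusion, ecdysone promoter; tebufenozide inducer 100 nM final; compound titration; qHTS, 1500 cells/well; ATPlite luminescent read.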
# HPGD block = qHTS Assay for Inhibitors of HPGD (15-Hydroxyprostaglandin Dehydrogenase). 15-hydroxyprostaglandin dehydrogenase [NAD(+)] (Homo sapiens), P15428. purified HPGD, NADH fluorescence kinetic, PGE2 substrate. Potency, µM, for inactives: top-dose activity change, negative = inhibition, most hits filed as inhibitors. 150,000 compounds, 4.3% hits. AID 894, 2007; active means well fitted inhibition curve with a large enough effect, not every such curve was filed as active; inconclusive means small, poorly fitted or top-dose-only effect, or another doubt; inactive means no such curve, though single readings can be large or run the other way; further: on the % scale 0 is the no-effect control and ±100 the full control effect
# Target sequence (P15428 whole entry, looked up): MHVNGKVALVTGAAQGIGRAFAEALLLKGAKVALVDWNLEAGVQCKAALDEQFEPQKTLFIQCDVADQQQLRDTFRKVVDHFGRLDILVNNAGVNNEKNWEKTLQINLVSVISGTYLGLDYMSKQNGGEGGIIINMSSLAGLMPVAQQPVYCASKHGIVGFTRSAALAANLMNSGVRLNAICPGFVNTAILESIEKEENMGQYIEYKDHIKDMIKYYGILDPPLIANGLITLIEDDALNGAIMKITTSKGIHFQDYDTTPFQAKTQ
#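 NADH formation kinetics: reaction with 30 uM PGE2 and 1 mM NAD+ (final), 20 nM enzyme, Tris-HCl pH 8 with Tween 20, after 15 min compound preincubation at room temperature. Fluorescence change, last versus first of five reads.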
# KinaseGlo FLuc = Counterscreen for Luciferase (Kinase-Glo TM) Inhibition. AID 1379, 2008. Luciferin 4-monooxygenase (Photuris pensylvanica), Q27757. Kinase-Glo luciferase, ATP luminescence, 8 min. Potency, µM (doses to about 38.3 µM), inactives show at the top dose activity change, negative = inhibition, usual class: inhibitors. 200,000 compounds, 0.28% hits; further: on the % scale 0 is the no-effect control and ±100 the full control effect; nearly all actives have a fitted effect of over 60% in size
#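 Recombinant Kinase-Glo luciferase, 10 uM ATP (linear range), luciferin; imidazole pH 7.2 / KCl / MgCl2 / Tween / BSA buffer; 8 min RT; luminescence.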
# Lamin A splicing = qHTS Assay for Modulators of Lamin A Splicing. Potency, µM (highest dose often 46.1 µM), without a hit: top-dose ratio change, negative = inhibition, most hits filed as inhibitors. 200,000 compounds, 0.01% hits. AID 1487, 2009. HeLa LMNA splicing GFP/RFP minigene ratio, 48 h; active means well fitted inhibition curve with a large enough effect in the signal ratio, with a control signal flat, not every such curve was filed as active; inconclusive means small, poorly fitted or top-dose-only effect, or effect the other way, or a change in a side signal; the % refers to the signal ratio; further: on the % scale 0 is the no-effect control and ±100 the full control effect
#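 S3 HeLa stable clones carrying a lamin A-EGFP splicing minigene plus DsRed2 were seeded at 600 cells/well in Opti-MEM with 2% FBS, pin-dosed and incubated 48 h at 37°C. Acumen cytometry (488 nm) gave the GFP/RFP total-intensity ratio.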
# ALDH1A1 block = qHTS Assay for Inhibitors of Aldehyde Dehydrogenase 1 (ALDH1A1); 220,000 compounds, 7.3% hits; Potency, µM (highest dose often 75.3 µM), inactives show at the top dose activity, negative = inhibition, usual class: inhibitors; Purified ALDH1A1, NADH fluorescence, propionaldehyde substrate; active means well fitted inhibition curve with a large enough effect, not every such curve was filed as active; inconclusive means small, poorly fitted or top-dose-only effect, or another doubt; inactive means no such curve, though single readings can be large or run the other way;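 further: plate controls were no enzyme wells and a reference inhibitor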
# Starred values were filed as active, the others as inactive; ? = inconclusive; / = no result shown; [ ] = another dose, or the depositor's remark. Unless noted, the call rests on the fitted dose curve; in most records, active means well fitted curve in the direction sought with a large enough effect; inconclusive means small, poorly fitted or top-dose-only effect, or another doubt; inactive means no such curve, though single readings can be large; an effect the other way counts as inactive or inconclusive. Potency means the concentration at half of the fitted maximal effect.
SMILES,HttQ103 aggreg,HTT ATP protect,HPGD block,KinaseGlo FLuc,Lamin A splicing,ALDH1A1 block
COC(=O)Cc1c(C)c2ccc(OCC(C)=O)c(C)c2oc1=O,-4%,-46%,?,0%,-10%,?
Fc1ccccc1CSc1nc2ncccc2[nH]1,-24%,-1%[10 µM],18µM*,-9%,15%,22µM*
CCC(=S)/C=C1\Sc2ccc3ccccc3c2N1CCCS(=O)(=O)O,10%,27%,32µM*,-8%,16%,-3%
CN(C)CC(=O)Nc1cc(C(F)(F)F)ccc1Cl,-5%,-3%,-16%,-1%,20%,5%
Cc1cc(/C=N/n2cnnc2)c(C)n1-c1ccc(OCc2ccc(Cl)cc2)cc1,2.5µM*,-63%,-22%,-1%,?,?
c1ccc(Cn2nnc3c(NCCN4CCOCC4)ncnc32)cc1,5%,-9%[10 µM],-26%,-7%,9%,?
O=C(OCC(=O)N1c2ccccc2Sc2ccccc21)c1ccc[n+]([O-])c1,-4%,0%,/,-4%,-2%[46 µM],24µM*
Cc1ccc(-c2nc(CN3CCN(c4cnccn4)CC3)c(C)o2)o1,11%[9.22 µM],-7%[10 µM],/,2%,/,?
COc1cccc(N2C(=O)c3ccncc3C2=O)c1,10%,-9%,-14%,11%,6%,-4%
CC(C)(C)C(=O)NNC(=O)COc1ccc2ccccc2c1Br,-13%,-31%,/,0%,?,-9%
CCN(CC)c1ccc(/C=N/NC(=S)NC)c(O)c1,-25%,-43%,/,/,/,?
O=C(CCS(=O)(=O)c1cc(Br)cc2c1N(C(=O)C1CC1)CC2)NCc1ccco1,-2%,10%,-16%,9%,15%,11µM*
CCCCCCCCCCCCCC[N+](C)(C)Cc1ccccc1,25µM*,-99%,/,/,/,/
CCOCCCn1c(=S)[nH]c2cc(C(=O)NCC(OC)OC)ccc2c1=O,1%,-20%,/,-1%,/,8.9µM*
N#C/C(=C\c1cccc([N+](=O)[O-])c1)C(=O)Nc1cccnc1,10%,-16%,/,3%,/,11µM*
COc1ccc(CCNC(=O)CSc2nnc(-c3ccccc3)o2)cc1OC,3%,-17%[10 µM],-22%,-3%,11%,1%
Cc1ccc(Nc2nc(N)nc(CSc3ncccn3)n2)cc1,15%,-16%,-5%,19%,-1%,1%
Clc1cccc(Nc2ncnc3ccc(Br)cc23)c1,11µM*,-52%,-25%,-6%,-13%,-8%
Cc1cccc(N2CCN(C(=S)c3ccccc3)CC2)c1,0%,0%,/,5%,-4%[46 µM],?
Cc1ccc(C)n1-c1ccc(C(=O)NN)s1,20%,15%[10 µM],/,2%,-11%[46 µM],14µM*
COc1ccc(NC(=O)c2ccc(NCCCN3CCOCC3)c([N+](=O)[O-])c2)cc1,-8%,15%[10 µM],-17%,2%,?,-15%
Cc1cccc2cc(CN(CC3CCCO3)C(c3nnnn3Cc3ccco3)C(C)C)c(=O)[nH]c12 (stereo not given),-12%,-48%,-1%,1%,?,6.3µM*
N#CC1=C(N)Oc2cc(O)ccc2C1c1ccccc1 (stereo not given),-10%,-1%,-3%,2%,-13%,?
Cn1c(OCc2ccco2)nc2c1c(=O)n(Cc1ccc(Cl)c(Cl)c1)c(=O)n2C,17%,6%[10 µM],-16%,1%,-18%,25µM*
Fc1ccc(CSc2nnc(-c3cnccn3)n2Cc2ccco2)cc1,-2%,-8%,-4%,1%,-1%,5%
CCSCc1nnc(SCC(=O)Nc2cccc(C(C)=O)c2)n1C,11%,5%,/,2%,0%[46 µM],6%

# Source: PubChem BioAssay
